# From PubChem BioAssay
# Giardia FBPA inh – qHTS Assay for Inhibitors of Fructose-1,6-bisphosphate Aldolase from Giardia Lamblia; Potency, µM (series often up to 59.6 µM), without a hit: top-dose activity, negative = inhibition, most hits filed as inhibitors; 290,000 tested, 0.71% active; AID 2451, 2010; A8B2U2; purified Giardia FBPA; note: potency is the fitted concentration of half-maximal effect; % is set by controls: 0 for no effect and ±100 for the full control effect; nearly all actives have a fitted effect of over 55% in size
# Target sequence (A8B2U2 whole entry, looked up): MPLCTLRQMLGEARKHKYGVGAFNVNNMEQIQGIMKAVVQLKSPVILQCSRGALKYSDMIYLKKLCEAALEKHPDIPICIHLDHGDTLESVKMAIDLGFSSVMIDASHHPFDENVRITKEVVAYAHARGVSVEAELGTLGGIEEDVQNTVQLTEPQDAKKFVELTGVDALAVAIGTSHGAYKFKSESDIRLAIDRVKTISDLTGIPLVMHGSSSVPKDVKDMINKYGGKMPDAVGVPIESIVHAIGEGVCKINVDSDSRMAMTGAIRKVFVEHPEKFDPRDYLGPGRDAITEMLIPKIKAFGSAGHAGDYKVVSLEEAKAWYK
#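 Giardia FBPA (40 nM reagent) was preincubated 10 min at RT with compound (up to 57.5 uM final), then substrate plus GAPDH/TPI/NAD/arsenate coupling system with diaphorase/resazurin was added; resorufin fluorescence (525/598 nm) was read after 20 min.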
# NS1 function inh – qHTS Assay for Inhibitors of Influenza NS1 Protein Function | Potency, µM (highest dose often 46.1 µM), for inactives: top-dose activity, positive = more growth | 270,000 tested, 0.4% active; calls by dose curve; note: potency is the fitted concentration of half-maximal effect; actives are rising curves; nearly all actives have a fitted effect of over 50% in size
#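 Compounds were scored for reversing the slow growth caused by influenza A NS1 in S. cerevisiae, measured by optical density at 600 nm. Assay medium contained 2% galactose at pH 6.0; NS1-free yeast of the same strain were the positive control.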
# Shiga toxin inh – A qHTS for Small Molecule Inhibitors of Shiga Toxin; Vero cells, Shiga toxin protein synthesis inhibition reporter; inhibition, % at 38.7 µM; 290,000 tested, 9.2% active; in the data active = inhibition mostly above about 28%, no sharp cut-off; inactive = mostly below about 43%; note: 0% is about no effect
# Pf growth 48h – Primary qHTS for delayed death inhibitors of the malarial parasite plastid, 48 hour incubation. Potency, µM (doses to about 28.7 µM), for the others: top-dose activity change, negative = inhibition, usual class: inhibitors. AID 504832, 2011. 310,000 tested, 5.9% active. P. falciparum luciferase growth in erythrocytes, 48 h; note: potency is the fitted concentration of half-maximal effect; % is set by controls: 0 for no effect and ±100 for the full control effect
#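 Erythrocytes infected with P. falciparum carrying an integrated firefly luciferase reporter (2% hematocrit, 0.1% parasitemia final) were exposed to compounds in RPMI 1640 with 0.5% Albumax at 37 C, 5% CO2. Growth inhibition was scored as reduced luminescence.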
# Cycloheximide cs – Cycloheximide Counterscreen for Small Molecule Inhibitors of Shiga Toxin. cell reporter, cycloheximide protein synthesis inhibition counterscreen. max response, %. 300,000 tested, 12% active. AID 2314, 2010; in the data active = max response mostly above about 13%, no sharp cut-off; inactive = mostly below about 14%; note: read at 38.3 µM for the half of the compounds with a filed dose; 0% is about no effect
# Pf growth 96h – Primary qHTS for delayed death inhibitors of the malarial parasite plastid, 96 hour incubation. P. falciparum luciferase reporter growth, 96 h. Potency, µM (titrated, usually from 28.7 µM), for the others: at the highest dose activity change, negative = inhibition, usual class: inhibitors. 320,000 tested, 6.9% active; note: potency is the fitted concentration of half-maximal effect; % is set by controls: 0 for no effect and ±100 for the full control effect
#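 Compounds incubated with erythrocytes infected by luciferase-expressing P. falciparum (2% hematocrit, 0.05% parasitemia final) for 96 hours, 37 C in 5% CO2. Growth inhibition scored as decreased luciferase luminescence.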
# * = called active by the depositor; i = inactive; ? = inconclusive; . = not tested or not shown; [ ] = dose if it differs, or a comment. Rows were chosen to be rich in hits. Some 21% of all compounds tested hit in one or more screens of this group. Unless noted, calls come from the whole dose curve; as a rule, active = well fitted curve in the direction sought with a large enough effect; inconclusive = small, poorly fitted or top-dose-only effect, or another doubt; inactive = no such curve, though single readings can be large; an effect the other way counts as inactive or inconclusive.
SMILES,Giardia FBPA inh,NS1 function inh,Shiga toxin inh,Pf growth 48h,Cycloheximide cs,Pf growth 96h
O=C(N/N=C/c1ccccc1[N+](=O)[O-])c1cnccn1,-18%,0%,91*,86%,31*,125%
CC(C)CN(CCNC(=O)CN1C(=O)COc2ccc(S(=O)(=O)N3CCC(C)CC3)cc21)CC(C)C,.,-6%,-1,?,0,12µM*
c1ccc(-c2nc3ccccc3nc2N2CCOCC2)cc1,10%,3%,-4,4%,-2,.
N#CCOc1ccccc1/C=C/c1nc2ccccc2c(=O)[nH]1,-14%,16%,83*,0%,30*,35%
CC(C)C[C@H](NC(=O)c1nc[nH]c1C(=O)N[C@@H](CCCCNC(=O)OC(C)(C)C)C(=O)OC(C)(C)C)C(=O)OCc1ccccc1,-11%,?,7,?,8,3.3µM*
CCN1CC2=C(OC(N)=C(C#N)C2c2cccs2)/C(=C\c2cccs2)C1 (stereo not given),-28%,2%,-7,.,-2,9.3µM*
Cc1ccc(C)c(NC(=O)CSc2nnc(-c3n[nH]c4ccccc34)o2)c1,0%,-2%,-2,-25%,-1,-4%
COc1ccc(-n2c(COc3cccc4ccccc34)nnc2SCC#N)cc1,-1%,11%,14,13µM*,1,-13%
COc1ccc(C(=O)NC2CC2)cc1OC1CCN(Cc2cc(C)cc(C)c2)CC1,-8%,2%,-6,?,-2,-22%
CSc1cc2c(s1)c1cnn(Cc3ccccc3F)c(=O)c1n2C,.,.,-12,.,-11,.
O=C(Nc1ccc(Cl)cn1)c1ccc([N+](=O)[O-])o1,-23%,-59%,119*,?,45*,11%
COc1ccc(S(=O)(=O)N(CC(=O)NN=C2CCN(C)CC2)c2cc(Cl)ccc2OC)cc1OC,10%,27%,-3,-19%,-7,146%
O=C(/C=C/c1ccccc1)N1CCN(C(=O)c2ccco2)CC1,3%,1%,10,7%,1,.
Cc1cc(C)n2nc(SCc3c(F)cccc3Cl)nc2n1,15%,-45%,23,-20%[0.00184 µM],13,?
CN(C)CC(=O)N1CCc2ccccc2C1,?,.,-3,1%,-8,?
C=CCNc1nc2ccccc2nc1NS(=O)(=O)c1ccc(Cl)cc1,?,-115%,3,121%,4,-18%
Cc1cccc(-n2ncc3c(N4CCCC4)ncnc32)c1,0%,-5%,86*,i,32*,.
CC1CCCN(C(=O)Cc2ccc(F)cc2)C1 (stereo not given),4%,-1%,2,5%,-1,.
Cc1ccc(C(=O)OCC(=O)c2c[nH]c3ccccc23)cc1NC(=O)c1ccco1,-4%,10%,45,-15%,19*,?
Cc1cccc(NC(=O)CSc2nc3nc4c(cc3c(=O)n2-c2ccccc2)CCCC4)c1,-1%,6%,-13,5.2µM*,-2,2.9µM*
COC(=O)c1ccccc1NC(=O)CSc1nnc(-c2cccnc2)o1,-12%,-10%,65,7%,21*,-6%
O=C(NC1CCS(=O)(=O)C1)c1sc2ccccc2c1Cl (stereo not given),2%,.,22,-40%,22,-27%
Cn1nnc2cc(C(=O)NC3CC3)ccc21,10%,2%,10,39%,6,.
CN(C)c1ccc(C(=O)OCc2ccccc2)cc1,2%,-3%,51,.,35*,58%
Cc1c(C)n(Cc2ccccc2)c2ccc(C(=O)NCCN3CCOCC3)cc12,-4%,15%,-7,-10%,-6,-2%
SMILES,Giardia FBPA inh,NS1 function inh,Shiga toxin inh,Pf growth 48h,Cycloheximide cs,Pf growth 96h
Cc1ccc(C(=O)Nc2cc3ccccc3oc2=O)cc1,0%,5%,32,14%,29*,11%
Cc1ccc(NC(=O)NNC(=O)c2cc3ccccc3cc2O)c(C)c1,-2%,11%,9,4%,-3,21%
COc1ccc(COC(=O)N/N=C2/C[C@@H](O)[C@@H](O)[C@@H]3[C@@H]4C(=O)N(Cc5ccc6c(c5)OCO6)C(=O)[C@H]4CC[C@H]23)cc1,-3%[12.9 µM],.,.,.,.,.
CCOC(=O)C1=C(COC(=O)CCc2ccc(CC)cc2)NC(=O)NC1C (stereo not given),.,.,.,-1%,.,43%
COCCn1c(=O)c(-c2ccc(F)cc2)nc2cnc(Oc3ccccc3)nc21,-1%,.,.,.,.,.
Cc1nc2ccc(NC(=O)C3COc4ccccc4O3)cc2s1 (stereo not given),-1%,0%,85*,183%,41*,117%
CSc1nnc(CNS(=O)(=O)c2ccc(Cl)cc2)n1C,-4%,7%,-7,-8%,-4,3%
NC(=O)c1c(NC(=S)Nc2ccccc2)sc2c1CCCC2,-26%,0%,36,8%,7,2%
Cc1ccc2c(c1)nnn2C1CCN(S(=O)(=O)c2cccc(S(=O)(=O)N(C)C)c2)CC1,7%,8%,-22,10µM*,8,?
COc1ccccc1N1CCN(/N=C/c2ccc([N+](=O)[O-])cc2)CC1,-2%,19%,13,34%,21*,10µM*
O=C1CC(c2ccc(F)cc2)CC2=C1C(c1ccc([N+](=O)[O-])o1)Nc1ccccc1N2 (stereo not given),-9%,7%,18,?,12*,?
CCCn1c(C)cc(C(=O)COc2ccc(-c3nnco3)cc2)c1C,-22%,-3%,67*,?,42*,?
COc1cc(C(=O)N/N=C/c2ccc(OC(=O)c3ccccc3)c(OC)c2)ccc1O,1%,-3%,-4,-5%,6,9.3µM*
CCc1nccn1CCC(=O)N1CCCC(N2CCN(c3cccc(Cl)c3)CC2)C1 (stereo not given),.,1%,49*,-12%,31*,37%
Cn1c(N2CCN(c3ccccn3)CC2)nc2c1c(=O)n(Cc1ccc(Cl)cc1)c(=O)n2C,-2%,13%,-6,12µM*,-1,.
Cc1nn(CCOc2ccccc2)c(=O)n1-c1cccc(F)c1,4%,-4%,28,38%,13,71%
Cc1ccc(NC(=O)C2CCN(C(=O)OC(C)(C)C)CC2)cc1S(=O)(=O)N1CCCCC1,.,.,.,13µM*,.,?
Cc1ccc(OCc2cc(C(=O)N3CCN(C4CCCCC4)CC3)no2)cc1C,2%,-19%,65*,?,52*,37%
Cn1nc(/C=C/c2ccccc2)ccc1=O,0%,.,86*,153%,28*,107%
O=C(NC(=S)Nc1ccc2[nH]ncc2c1)c1ccccc1,-28%,-68%,88*,74%,35*,.
COc1ccc(Oc2ncc3nc(-c4cn(C)c5ccccc45)c(=O)n(C)c3n2)cc1,0%,.,.,.,.,.
